Screening results (PubChem BioAssay)
MOR-DOR ag: agonists of OPRM1-OPRD1 heterodimerization, primary screen, cell-based, luminescence. Mu-type opioid receptor (Homo sapiens) + Delta-type opioid receptor (Homo sapiens), …. cells. activation, % at 9.3 µM. actives 0.3% (n = 340,000). AID 504326, 2011
HTR5A ag: HTR5A agonists in luminescence cell assay, primary screen, counter-screen for OPRM1-OPRD1 heterodimer agonist project, full-deck HTS; activation, % at 9.3 µM; 5-hydroxytryptamine receptor 5A (Homo sapiens), P47898; actives 0.61% (n = 340,000); cell-based; in the data active = activation mostly above about 9.5%, no sharp cut-off; inactive = mostly below about 7.6%
Target sequence (P47898 whole entry, looked up): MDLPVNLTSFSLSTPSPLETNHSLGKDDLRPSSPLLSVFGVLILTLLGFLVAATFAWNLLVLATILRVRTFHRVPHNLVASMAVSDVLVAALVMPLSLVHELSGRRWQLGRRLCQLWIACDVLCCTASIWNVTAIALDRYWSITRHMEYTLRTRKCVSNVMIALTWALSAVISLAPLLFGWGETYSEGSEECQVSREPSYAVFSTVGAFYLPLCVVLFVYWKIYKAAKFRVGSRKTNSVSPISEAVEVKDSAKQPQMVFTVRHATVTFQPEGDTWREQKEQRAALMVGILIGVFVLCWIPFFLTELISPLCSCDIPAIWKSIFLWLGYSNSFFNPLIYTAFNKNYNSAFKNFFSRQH
OPRM1-OPRD1 inv: inverse agonists of MOR-DOR heterodimerization, primary screen, cell-based, luminescence | Mu-type opioid receptor (Homo sapiens) + Delta-type opioid receptor (Homo sapiens), … | cell-based MOR-DOR heterodimer luminescence, inverse agonism | inhibition, % at 9.3 µM | actives 0.21% (n = 340,000) | AID 504357, 2011; in the data active = inhibition above about 22%, passing the limit was not always enough
HTR5A inv ctr: HTR5A inverse agonists in luminescence cell assay, primary screen, counter-screen for OPRM1-OPRD1 heterodimer inverse agonist project, full-deck HTS; HTR5A cell line, inverse agonism; AID 504634, 2011; inhibition, % at 9.3 µM; actives 0.083% (n = 340,000); 5-hydroxytryptamine receptor 5A (Homo sapiens), P47898; in the data active = inhibition mostly above about 23%, no sharp cut-off; inactive = mostly below about 18%
MOR-DOR ag conf: agonists of MOR-DOR heterodimerization, confirmation, cell-based, luminescence; shares compounds with MOR-DOR ag; actives 45% (n = 830); activation, % at 9.3 µM; cells, luminescence complementation
HTR5A ag ctr2: HTR5A agonists in cells, counter-screen for OPRM1-OPRD1 heterodimer agonist project, cell-based, luminescence; shares compounds with MOR-DOR ag; HTR5A agonist counterscreen; activation, % at 9.3 µM; AID 504905, 2011; actives 8% (n = 830); in the data active = activation above about 17%
Each line names hits and unclear results; the compound was inactive in the other large screens (follow-up assays come after a bar, where shown). Sampled rows, rich in hits. Any-hit rate of the full collection: about 1.1%. Rule as the data show it, unless noted: active = activation above about 18%; inactive = the rest.

Cc1ccc2c(C)c(C(=O)N(Cc3cccs3)C3CCS(=O)(=O)C3)oc2c1 (stereo not drawn)	MOR-DOR ag 47 | MOR-DOR ag conf 75 | HTR5A ag ctr2 inactive
CC1(C(=O)OCC(=O)NCCNC(=O)COC(=O)C2(C)CC2(Cl)Cl)CC1(Cl)Cl (stereo not drawn)	HTR5A ag 12.0
CC1CCN(c2ccc(C(=O)NCCc3ccccc3)cn2)CC1	none
Oc1cccc(C(=S)N2CCN(Cc3ccccc3)CC2)c1	MOR-DOR ag 32 | MOR-DOR ag conf inactive | HTR5A ag ctr2 inactive
CN(C)CCCN(C(=O)c1ccc(S(=O)(=O)N2CCCCCC2)cc1)c1nc2ccc(F)cc2s1	MOR-DOR ag 154.6 | MOR-DOR ag conf inactive | HTR5A ag ctr2 inactive
CCOc1cc(/C=N/NC(=O)c2cccc([N+](=O)[O-])c2)ccc1OS(=O)(=O)c1ccccc1	none
N=c1n(Cc2ccccc2)c2ccccc2n1CC(O)COc1ccccc1 (stereo not drawn)	MOR-DOR ag 43.2 | MOR-DOR ag conf inactive | HTR5A ag ctr2 inactive
COc1ccc(C)cc1Nc1n[n+](-c2ccccc2)c(-c2c(OC)ccc3ccccc23)s1	none
O=C(OCc1ccccc1)/C(=C/c1cccc(Br)c1)NC(=O)c1ccco1	MOR-DOR ag 20.8 | MOR-DOR ag conf inactive | HTR5A ag ctr2 inactive
CCOc1cc(C)c(S(=O)(=O)Nc2ccc(F)cc2)cc1C	MOR-DOR ag 19 | MOR-DOR ag conf inactive | HTR5A ag ctr2 inactive
O=C(CCNS(=O)(=O)c1ccc2c(c1)CCC(=O)N2)Nc1ccc(F)c(F)c1	none
CC(C)Cn1c(=O)c(C(=O)NCc2ccc3c(c2)OCO3)c(O)c2ccccc21	none
CC(=O)Nc1cccc(C(=O)OCC(=O)NNC(=O)c2cccs2)c1	none
O=[N+]([O-])c1ccc(/C=N/N/C(=N/c2ccccn2)c2ccccn2)cc1	none
O=C1c2ccccc2C(=O)N1CC1c2ccccc2CCN1C(=O)C1CCCCC1 (stereo not drawn)	none
C#CCNC(=O)C1=C[C@@H](c2ccc3c(c2)OCO3)[C@H](CCCO)[C@@H](OCC)O1	HTR5A ag 11
CCOC(=O)C1(CCOC)CCN(Cc2ccccc2-c2ccco2)CC1	MOR-DOR ag 130 | MOR-DOR ag conf 33 | HTR5A ag ctr2 inactive
COCCOC(=O)c1c(NC(=O)CNc2ccc(C)c(F)c2)sc(C(N)=O)c1C	none
CN(C)C(CNC(=S)Nc1cccc(Cl)c1)c1cccnc1 (stereo not drawn)	MOR-DOR ag 324 | MOR-DOR ag conf 331 | HTR5A ag ctr2 inactive
COc1ccc(N(C)C(=O)CCS(=O)(=O)c2cccc3nonc23)cc1	none
CC(OC(=O)c1n[nH]c2ccccc12)C(=O)Nc1ccccc1[N+](=O)[O-] (stereo not drawn)	MOR-DOR ag 32 | MOR-DOR ag conf inactive | HTR5A ag ctr2 inactive
CCc1cccc(C)c1NC(=S)NCC(c1cccnc1)N(C)C (stereo not drawn)	MOR-DOR ag 139 | MOR-DOR ag conf 129 | HTR5A ag ctr2 inactive
CCOC(=O)Nc1c(Cl)[nH]c(=O)n(C)c1=O	none
COc1ccc(C(CNC(=O)CSc2ccccc2C)N(C)C)cc1 (stereo not drawn)	MOR-DOR ag 115.2 | MOR-DOR ag conf 112.1 | HTR5A ag ctr2 inactive
O=C(COC(=O)CN1C(=O)C2CC=CCC2C1=O)Nc1cc(C(F)(F)F)ccc1N1CCOCC1 (stereo not drawn)	none
Cc1ccc(S(=O)(=O)CCc2ccccn2)cc1	none
CC(C)CC(=O)Nc1cc2nn(-c3ccccc3)nc2cc1Cl	HTR5A ag 9.1
CCOc1cc(/C=N/NC(=O)c2ccncc2)ccc1OC(=O)c1ccc([N+](=O)[O-])cc1	MOR-DOR ag 45 | MOR-DOR ag conf inactive | HTR5A ag ctr2 inactive
CN1C(=O)CSc2ccc(NC(=O)N3CCN(c4ccccn4)CC3)cc21	MOR-DOR ag 36 | MOR-DOR ag conf 26 | HTR5A ag ctr2 inactive
COc1ccc(Oc2ccc(C(F)(F)F)cc2N)cc1	MOR-DOR ag 18 | MOR-DOR ag conf inactive | HTR5A ag ctr2 inactive
Cc1ccc(C(=O)NN2C(=O)/C(=C/c3cn(C)c4ccccc34)SC2=S)cc1	none
C=CCn1cnnc1SCC(=O)N(C1CCCCC1)C1CCS(=O)(=O)C1 (stereo not drawn)	none
O=C(OCC(=O)N1CCc2ccccc21)c1c2c(nc3ccccc13)CCCC2	none
CN1CCN(C(=O)c2cn(-c3ccccc3)nc2-c2cccnc2)CC1	none
CCC(=O)c1ccc(N2CCN(S(=O)(=O)c3ccccc3)CC2)c(F)c1	MOR-DOR ag 21 | MOR-DOR ag conf inactive | HTR5A ag ctr2 inactive
